Source: PubChem
HDAC3 inh – human HDAC3 inhibition. O15379. recombinant HDAC3, fluorogenic peptide/trypsin coupled, fluorescence. inhibition, % at 8.3 µM. hit rate 0.15% among 320,000. AID 2718; in the data active = inhibition above about 26%, passing the limit was not always enough; inconclusive = no clear call, values can overlap the other calls
Rtt109 Vps75 – blocks Candida albicans Rtt109/Vps75 acetyltransferase activity. purified Rtt109/Vps75, ThioGlo CoA-SH fluorescence, 4 h. inhibition, % at 34.9 µM. hit rate 0.16% among 330,000;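 active = inhibition of at least 50% in every replicate; inconclusive = best replicate reaches 50% inhibition but some replicates fall short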
GRK2 aptamer HTS – inhibitors of human GRK2 displacing RNA aptamer | bead flow cytometry, FAM-aptamer displacement from GRK2 | AID 488847 | hit rate 0.59% among 330,000 | inhibition of aptamer binding, % at 10 µM | P25098;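 active = inhibition of aptamer binding above 40%, roughly 3 SD of noise, on plates passing a quality check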;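 also: median bead fluorescence of bound FAM aptamer so fluorescent compounds give negative values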
Rce1 inhib – yeast Ras-converting enzyme inhibition; Q03530; yeast membranes, quenched prenylated peptide cleavage fluorescence; calls only; hit rate 0.27% among 290,000;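 active = fall in fluorescence gain of 50% or more versus controls, with final raw signal at or below 3038400; inconclusive = same 50% fall but final raw signal above 3038400; inactive = fall in fluorescence gain under 50%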
Target sequence (Q03530 whole entry, looked up): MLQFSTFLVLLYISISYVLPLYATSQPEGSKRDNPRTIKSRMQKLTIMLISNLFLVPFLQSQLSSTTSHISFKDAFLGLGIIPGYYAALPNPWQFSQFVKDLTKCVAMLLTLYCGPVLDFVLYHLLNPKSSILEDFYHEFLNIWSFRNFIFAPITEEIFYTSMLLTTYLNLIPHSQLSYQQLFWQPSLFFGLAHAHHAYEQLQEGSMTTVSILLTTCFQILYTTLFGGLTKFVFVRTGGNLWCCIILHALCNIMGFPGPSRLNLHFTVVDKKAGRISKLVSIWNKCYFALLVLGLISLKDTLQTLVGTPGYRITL
ALR inh – inhibitors of human sulfhydryl oxidase ALR. P55789. purified ALR, DTT oxidation, H2O2 HRP-luminol luminescence. inhibition, % (no concentration beside the values). hit rate 3.8% among 290,000. AID 485317;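 active = mean replicate inhibition above about 79%, with every replicate also reaching it, limit read from the data; inconclusive = only one of the two criteria met; inactive = mean below limit and not every replicate reaching it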
Target sequence (P55789 whole entry, looked up): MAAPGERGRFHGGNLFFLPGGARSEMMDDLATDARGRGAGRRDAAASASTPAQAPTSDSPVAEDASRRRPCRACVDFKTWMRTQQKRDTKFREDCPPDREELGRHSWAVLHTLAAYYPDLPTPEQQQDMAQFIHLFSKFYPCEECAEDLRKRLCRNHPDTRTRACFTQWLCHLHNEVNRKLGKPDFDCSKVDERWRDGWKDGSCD
Efflux pump inh – blocks antifungal efflux pumps in multiplex yeast assay. S. cerevisiae Candida pump triplex, Nile Red efflux. inhibition, % at 10 µM. hit rate 0.44% among 330,000. AID 485275;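 active = plate passing quality check with inhibition over a set limit, or well fluorescence over plate mean plus 4 SD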;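 also: Nile Red retained in pooled yeast measured as flow cytometry median fluorescence; higher means more Nile Red kept so more efflux inhibition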
Of the large screens only hits and unclear results are named; the others gave an inactive call. Compounds with a hit are over-represented: about 4.5% of the library has one in this group of screens.

CCOc1ccc(CCNC(=O)CSCC(=O)Nc2cccc(C)c2)cc1OCC	none
CC1CCCC(C)N1/N=C/c1ccc(O)cc1 (stereo not drawn)	ALR inh 94.3
Cc1ccc2nc3c(c(Nc4ccccc4)c2c1)CCC3	ALR inh 96.6
O=CN(Cc1nc2ccccc2[nH]1)c1ccc(C(=O)O)cc1	none (no result: HDAC3 inh, GRK2 aptamer HTS, Rce1 inhib, ALR inh, Efflux pump inh)
CC(C)N(c1nnc(N)s1)C(C)C	ALR inh 96.7
COc1ccc(-n2c(=O)c3c4c(sc3n3c(=S)[nH]nc23)CCCC4)cc1	ALR inh 96 (no result: Rtt109 Vps75)
CC1CCc2c(sc(NC(=O)COC(=O)c3ccccc3NCc3ccco3)c2C#N)C1 (stereo not drawn)	Rce1 inhib active
CC(=O)C1[C@H](N(C)C)CC2C3CC=C4CC(O)CC[C@]4(C)C3CC[C@@]21C (stereo partly drawn)	none
COc1cc(OC)c(NS(=O)(=O)c2cc3[nH]c(=O)c(=O)[nH]c3cc2C)cc1Cl	none
O=C(Nc1nc(-c2ccccc2)cs1)c1ccccc1NS(=O)(=O)c1ccc(F)cc1	ALR inh 95.7
CO/N=C/c1cccn1-c1nccc(N(C)C)c1C#N	none
Cc1ccc(S(=O)(=O)N(C)C)cc1NC(=O)C(C)OC(=O)/C=C/c1cccs1 (stereo not drawn)	none
C/C(Cl)=C\Cn1c(O)c(N=NC(N)=S)c2cc(Br)ccc21	Rce1 inhib active (no result: ALR inh)
Cc1ccc(NCc2ccccc2O)cc1C	ALR inh 91.4
Oc1c(Cl)cc(Cl)c2cccnc12	none (no result: HDAC3 inh, Rtt109 Vps75, GRK2 aptamer HTS, ALR inh, Efflux pump inh)
N#C/C(=C\C=C\c1ccccc1)C(=O)NCc1ccco1	none
COc1cc(OC)cc(C(=O)N[C@H](C(=O)NC2CCCc3ccccc32)C(C)C)c1 (stereo partly drawn)	none (no result: Rce1 inhib)
Cc1ccsc1/C=C1\SC(N)=NC1=O	none
COc1cc(-c2nc3cccc(C)n3c2NCC2CCCO2)ccc1O (stereo not drawn)	ALR inh 99
COc1ccccc1NS(=O)(=O)c1c(C)[nH]c(C)c1C(=O)N1CCCC1	none
COc1cc(C(C)=O)ccc1OCC(O)Cn1nc(C)c(Br)c1C (stereo not drawn)	none
Cc1cc(=O)[nH]c(SCC(=O)Nc2ccc(N3CCCCC3)cc2)n1	ALR inh 92.3 (no result: Rce1 inhib)
CC(=O)Oc1ccccc1/C=C/c1ccc2ccccc2[n+]1C	none
NC(=S)N=Nc1c(O)n(CCCl)c2ccc(Br)cc12	none
CC(C)C(NC(=O)c1ccc(Cl)cc1Cl)C(=O)N1CCN(S(=O)(=O)c2ccccc2)CC1 (stereo not drawn)	none (no result: Rce1 inhib)
CCn1nc(C)cc1C(=O)N1CCCC(Nc2ccc(C(C)C)cc2)C1 (stereo not drawn)	none (no result: HDAC3 inh, GRK2 aptamer HTS, ALR inh, Efflux pump inh)
O=C1CN(C(=O)COC(=O)CCC(=O)c2ccc(F)cc2)c2ccccc2N1	none (no result: Rce1 inhib)
Cc1nn(CCc2n[nH]c(=S)n2-c2ccc(F)cc2)c(C)c1[N+](=O)[O-]	ALR inh 80.8
Cc1ccc(NC(=O)c2oc3ccccc3c2COC(C)C)cc1S(=O)(=O)N1CCOCC1	none (no result: Rce1 inhib)
Clc1ccc2[nH]c3c(NCCCN4CCOCC4)ncnc3c2c1	none
CC(=O)c1ccc(NC(=O)C(C)Sc2nnc(-c3ccncc3)n2C2CC2)cc1 (stereo not drawn)	none (no result: Rce1 inhib)
O=C(CSCc1ccc(Cl)cc1Cl)Nc1ccccc1C(=O)Nc1ccc(C(=O)O)cc1	ALR inh 97.0
CCc1ccc(NC(=O)CSc2nnc(CNC(=O)c3c(F)cccc3Cl)o2)cc1	ALR inh 98.6
Cc1cc(O)ccc1NS(=O)(=O)c1ccc2c3c(cccc13)C(=O)N2	ALR inh 98.9 (no result: Rce1 inhib)
Cc1ccc(NC(=O)CCCNC(=O)c2ccc(Cl)cc2)c(O)c1	none
Clc1ccc(N=c2ssnc2Cl)cc1	none
COc1ccc(NS(=O)(=O)c2cccc(C(=O)NCc3ccccc3CN3CCOCC3)c2)cc1	none (no result: HDAC3 inh, GRK2 aptamer HTS, Rce1 inhib, ALR inh, Efflux pump inh)
Cc1ccc(NC(=O)COC(=O)c2ccc(-n3cccn3)cc2)cc1C	none (no result: HDAC3 inh, Rce1 inhib, ALR inh)
CC(C)c1ccc(NC2CCCN(C(=O)CCN3Cc4ccccc4C3=O)C2)cc1 (stereo not drawn)	ALR inh 98.5
CCOC(=O)CSC1=NC(=O)/C(=C\c2ccc(OC(C)=O)cc2)S1	ALR inh 100
Cc1ccc(-n2sc3ccccc3c2=O)cc1	HDAC3 inh 52
CN1CC(=O)N(CC(=O)Nc2cccc3ccccc23)C1=O	none (no result: Rce1 inhib)
COC1=C/C(=C/c2c(N)n3nc(CC(=O)N4CCCC4)sc3nc2=O)C=CC1=O	ALR inh 84
COc1ccc(Oc2ccc(NC(=O)c3ccccc3C)cc2)cc1	none (no result: Rtt109 Vps75)
Cc1ccc(CNc2ccc3c(c2)ncn3C(C)(C)C)cc1	ALR inh 89.0 (no result: HDAC3 inh)
Cc1cccc(N2CCN(CC(=O)N(C)Cc3ccccc3)CC2C)c1 (stereo not drawn)	ALR inh 98.4
O=C(O)C1Cc2ccccc2CN1S(=O)(=O)c1ccccc1 (stereo not drawn)	none
O=C(N/N=C/c1ccccc1)c1ccc2c(c1)OCO2	none
COC(=O)c1ccc(NC(=O)CSc2nncn2-c2ccccn2)cc1	ALR inh 98.7
N#Cc1ccccc1Cn1c(=O)n(-c2ccc(CC(=O)NCc3ccco3)cc2)c(=O)c2sccc21	none
CSCCC(NS(=O)(=O)c1ccccc1F)C(=O)Nc1ccncc1 (stereo not drawn)	none (no result: Rce1 inhib)
NC(=O)C1(Nc2ccc(-c3ccc(Br)cc3)cc2)CCCC1	none (no result: HDAC3 inh, GRK2 aptamer HTS, Rce1 inhib, ALR inh, Efflux pump inh)
CCOC(=O)N1CCC(N2C(=O)c3ccc(C(=O)O)cc3C2=O)CC1	none
COc1ccccc1C(=O)NCCC(=O)N(C)CC(=O)Nc1ccc(N2CCOCC2)cc1	ALR inh 98.7
COc1ccc(CC(=O)Nc2nc3ccc(F)cc3s2)cc1S(=O)(=O)N1CCOCC1	ALR inh 98.7
Cn1cnc2cc(NCc3ccccc3O)ccc21	ALR inh 87
CNC(=O)c1c(NC(=O)c2cccc(C)c2)sc2c1CCC2	ALR inh 95.2
COc1cccc(C(=O)C2CN(c3ccccc3)CC2c2ccc(Cl)cc2)c1 (stereo not drawn)	ALR inh 97.3
Cc1ccc(C(=O)NCCNC(=O)COc2ccc(C)c(C)c2)cn1	none (no result: Rtt109 Vps75)
C=CCn1c(SCc2ccc(C#N)cc2)nnc1-c1ccc(C)cc1	Rce1 inhib active
O=C1c2cc(Br)ccc2N(Cc2ccc(Br)cc2)S(=O)(=O)C1c1cc(Cl)c(Cl)cc1[N+](=O)[O-] (stereo not drawn)	none (no result: Rce1 inhib)
CCC(=NCc1ccccc1)c1c(C(F)(F)F)[nH]n(-c2nc3ccccc3s2)c1=O	none
CNc1snc(C)c1C(=O)OCC(=O)NCc1ccccc1OC	none (no result: Rce1 inhib)
COc1ccc(Br)cc1C(=O)Nc1cc(C)cc(C)c1	Rce1 inhib active
CN1CCN(NC(=O)c2ccc(Br)s2)CC1	none
COc1cccc(CNC(=O)c2ccc(C(=O)NCc3cccc(OC)c3)cc2)c1	none
N#CC(C#N)=Cc1ccc(-c2ccc(S(=O)(=O)N=C(N)N)cc2)o1	GRK2 aptamer HTS 100.0
Cc1oc(-c2ccccc2F)nc1CS(=O)CC(=O)NC1CCCC1 (stereo not drawn)	ALR inh 98.7
Nc1ccc(Nc2ccccc2)c(Cl)c1	ALR inh 100
